# Measurements taken from PubChem BioAssay (EPA / NIEHS).
# Records with an inconclusive call do not appear. Activity calls are given as the source filed them. Rule for the calls: active = hit-call score of the fitted dose curve at least 0.9, where 1 is the maximum; inconclusive = response in the unintended direction; inactive = score below 0.9.
# Biological target: Peroxisome proliferator-activated receptor gamma (Homo sapiens) (UniProt P37231)
# Assay: OT_PPARg_PPARgSRC1_0480: Odyssey Thera (OT) 8-hour Protein-Complementation Assay for Peroxisome Proliferator-activated Receptor Gamma / SRC-1 Co-activator (AID 2283387);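 note: nuclear to cytoplasmic split Venus YFP fluorescence ratio reporting PPARg SRC-1 interaction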
# Description: OT_PPARg_PPARgSRC1_0480 is a cell-based assay that uses HEK293T, a human kidney cell line, with measurements taken at 8 hours after chemical dosing in a 384-well plate.OT_PPARg_PPARgSRC1_0480 is one of one assay component(s) measured or calculated from the OT_PPARg_PPARgSRC1_0480 assay. It is designed to make measurements of protein fragment complementation, a form of binding reporter, as detected with fluorescence intensity signals by Protein-fragment Complementation technology.Data from the assay component OT_PPARg_PPARgSRC1_0480 was analyzed into 1 assay endpoint. This assay endpoint, OT_PPARg_PPARgSRC1_0480, was analyzed in the positive analysis fitting direction relative to DMSO as the negative control and baseline of activity. Using a type of binding reporter, measures of receptor for gain-of-signal activity can be used to understand the binding at the pathway-level as they relate to the gene PPARG. Furthermore, this assay endpoint can be referred to as a primary readout, because the performed assay has only produced 1 assay endpoint. To generalize the intended target to other relatable targets, this assay endpoint is annotated to the nuclear receptor intended target family, where the subfamily is non-steroidal.
# The OT PPARg/SRC-1 assay assessed receptor-chemical interactions using a rapidly maturing, intensely fluorescent mutant of YFP known as Venus, rationally dissected into two separate fragments. The fragments were obtained as follows: first, fragments coding for YFP1 and YFP2 (corresponding to amino acid residues 1-158 and 159-239 of the full length YFP, respectively) were generated by oligonucleotide synthesis (Blue Heron Biotechnology), and then PCR mutagenesis was used to generate the mutant fragments IFP1 and IFP2. Fusion constructs were transfected into HEK293T cells with a (Gly4Ser)2 linker between the PPARg/SRC-1 and YFP fragment genes to facilitate complementation when interacting proteins bring fragments into close proximity. The construct is transiently transfected in HEK293T cells 48 hours prior to treatment with test compounds. Cells are seeded into optical quality 384-well poly-D-lysine coated plates in MEM alpha medium (Invitrogen) supplemented with 10 percent FBS (Gemini Bio-Products) 1 percent penicillin and 1 percent streptomycin, and grown in 37C incubator equilibrated to 5 percent CO2. Cells are allowed to adhere for 24 hours prior to treatment with compounds of interest or controls for 8 hours. Cells are fixed in 4 percent formaldehyde and stained with Draq5 (BioStatus) to identify cells and subcellular compartment boundaries prior to signal detection. 8 Images per well were acquired on an Evotec Opera at 2 wavelengths (488 and 635nm), and the ratio of fluorescence in the nucleus relative to fluorescence in the cytoplasm (N/C Ratio) in the 488nm channel was calculated for a minimum of 350 cells per image.
# Peroxisome proliferator-activated receptor gamma (Homo sapiens), sequence (P37231 whole entry, looked up): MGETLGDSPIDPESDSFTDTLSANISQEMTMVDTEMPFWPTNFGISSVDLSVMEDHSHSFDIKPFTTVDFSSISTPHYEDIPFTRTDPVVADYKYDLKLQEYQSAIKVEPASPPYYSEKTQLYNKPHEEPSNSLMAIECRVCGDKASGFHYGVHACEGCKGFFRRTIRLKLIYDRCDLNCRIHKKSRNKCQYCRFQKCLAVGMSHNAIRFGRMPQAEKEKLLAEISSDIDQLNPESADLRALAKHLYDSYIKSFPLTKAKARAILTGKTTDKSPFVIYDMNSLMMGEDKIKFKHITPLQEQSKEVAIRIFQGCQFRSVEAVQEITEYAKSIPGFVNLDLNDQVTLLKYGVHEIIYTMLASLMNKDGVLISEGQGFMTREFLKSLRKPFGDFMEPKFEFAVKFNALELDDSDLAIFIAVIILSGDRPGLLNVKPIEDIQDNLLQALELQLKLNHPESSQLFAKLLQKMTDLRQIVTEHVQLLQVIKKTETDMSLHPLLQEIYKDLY
SMILES,outcome,AC50
CCCCCCCCCCCC(=O)N(C)CC(=O)O,inactive,–
CC1=NN(c2ccc(S(=O)(=O)O)cc2)C(=O)C1N=Nc1ccccc1 (stereo not given),inactive,–
Fc1ccc(Br)cc1,inactive,–
COc1ccc(-c2coc3cc(O)cc(O)c3c2=O)cc1,inactive,–
C[Si](C)(C)N[Si](C)(C)C,inactive,–
C=C[Si](OCCOC)(OCCOC)OCCOC,inactive,–
CCOC(=O)c1ccc(C)cc1,inactive,–
CC(CCC(=O)O)(c1ccc(O)cc1)c1ccc(O)cc1,inactive,–
O=C(OCCc1ccccc1)c1ccccc1,inactive,–
CCN1CN(CC)CN(CC)C1,inactive,–
C[Si]1(C)O[Si](C)(C)O[Si](C)(C)O[Si](C)(C)O[Si](C)(C)O1,inactive,–
CC1=CCC2CC1C2(C)C (stereo not given),inactive,–
CN(C)c1ccc2nc3ccc(=[N+](C)C)cc-3sc2c1,–,31.1 µM (active)
CCCCNS(=O)(=O)c1ccc(C)cc1,inactive,–
CC(=O)OCc1ccccc1,inactive,–
CCOC(=O)C1=NOC(c2ccccc2)(c2ccccc2)C1,inactive,–
CC(=O)OC(C)c1ccccc1 (stereo not given),inactive,–
C=C[C@@]1(C)CC(=O)[C@]2(O)[C@@]3(C)[C@@H](O)CCC(C)(C)[C@@H]3[C@H](O)[C@H](OC(C)=O)[C@@]2(C)O1,inactive,–
CCCCc1ccc(Cl)cc1,inactive,–
CCCCCCC=O,inactive,–

SMILES,outcome,AC50
COc1ccc(C(=O)c2ccccc2)c(O)c1,inactive,–
CCCC(CC)c1ccccc1 (stereo not given),inactive,–
N#Cc1ccc(C(c2ccc(C#N)cc2)n2cncn2)cc1,inactive,–
Oc1ccc(-c2ccccc2)c(Cl)c1,inactive,–
COC(=O)c1ccccc1C,inactive,–
CCCCCCOc1ccc(N)cc1,inactive,–
CC(C)COC(=O)CC(C(=O)OCC(C)C)S(=O)(=O)O (stereo not given),inactive,–
CCCCCCOC(=O)CCCCC(=O)OCCCCCC,inactive,–
CCCCCCO,inactive,–
CC(C)(C)C1CCC(=O)CC1,inactive,–
CCCCCCCO,inactive,–
COc1cc(O)c(C(=O)c2ccccc2)cc1S(=O)(=O)O,inactive,–
Cc1c(C(=O)c2c[nH]n(C)c2=O)ccc(S(C)(=O)=O)c1C1=NOCC1,inactive,–
O=C(O)CCC(=O)O,inactive,–
CC(=O)/C=C/C1C(C)=CCCC1(C)C (stereo not given),inactive,–
Oc1ccccc1Cc1ccccc1O,inactive,–
O=C(Oc1ccccc1)c1ccccc1O,inactive,–
CC(C)(C)NC(=O)[C@H]1CC[C@H]2[C@@H]3CC[C@H]4NC(=O)C=C[C@]4(C)[C@H]3CC[C@]12C,inactive,–
CCC1COC(=O)O1 (stereo not given),inactive,–
O=C(Nc1ccccc1)c1cc(Cl)ccc1O,inactive,–
